Consider six compounds from ChEMBL document CHEMBL3988442, “University of Dundee, Small-Polar-MMV Screening Library” (2021).

For part of these data: Results with a measured potency or affinity are listed apart.

Design in all cases: scale not given: direction of the effect not stated beside the values
The target in assay [1] is Protein translocase subunit SecA (Escherichia coli (strain K12)) (UniProt P10408). Nature of the assay: Assay to Identify E. coli SecA ATPase Inhibitors. In kind it is functional. The note with it: 30 µM.
In assay [2] the target is T1, Ubiquitin-activating enzyme e1, putative (Leishmania donovani (strain BPK282A1)) (UniProt E9BSI1).
T1 sequence (whole entry): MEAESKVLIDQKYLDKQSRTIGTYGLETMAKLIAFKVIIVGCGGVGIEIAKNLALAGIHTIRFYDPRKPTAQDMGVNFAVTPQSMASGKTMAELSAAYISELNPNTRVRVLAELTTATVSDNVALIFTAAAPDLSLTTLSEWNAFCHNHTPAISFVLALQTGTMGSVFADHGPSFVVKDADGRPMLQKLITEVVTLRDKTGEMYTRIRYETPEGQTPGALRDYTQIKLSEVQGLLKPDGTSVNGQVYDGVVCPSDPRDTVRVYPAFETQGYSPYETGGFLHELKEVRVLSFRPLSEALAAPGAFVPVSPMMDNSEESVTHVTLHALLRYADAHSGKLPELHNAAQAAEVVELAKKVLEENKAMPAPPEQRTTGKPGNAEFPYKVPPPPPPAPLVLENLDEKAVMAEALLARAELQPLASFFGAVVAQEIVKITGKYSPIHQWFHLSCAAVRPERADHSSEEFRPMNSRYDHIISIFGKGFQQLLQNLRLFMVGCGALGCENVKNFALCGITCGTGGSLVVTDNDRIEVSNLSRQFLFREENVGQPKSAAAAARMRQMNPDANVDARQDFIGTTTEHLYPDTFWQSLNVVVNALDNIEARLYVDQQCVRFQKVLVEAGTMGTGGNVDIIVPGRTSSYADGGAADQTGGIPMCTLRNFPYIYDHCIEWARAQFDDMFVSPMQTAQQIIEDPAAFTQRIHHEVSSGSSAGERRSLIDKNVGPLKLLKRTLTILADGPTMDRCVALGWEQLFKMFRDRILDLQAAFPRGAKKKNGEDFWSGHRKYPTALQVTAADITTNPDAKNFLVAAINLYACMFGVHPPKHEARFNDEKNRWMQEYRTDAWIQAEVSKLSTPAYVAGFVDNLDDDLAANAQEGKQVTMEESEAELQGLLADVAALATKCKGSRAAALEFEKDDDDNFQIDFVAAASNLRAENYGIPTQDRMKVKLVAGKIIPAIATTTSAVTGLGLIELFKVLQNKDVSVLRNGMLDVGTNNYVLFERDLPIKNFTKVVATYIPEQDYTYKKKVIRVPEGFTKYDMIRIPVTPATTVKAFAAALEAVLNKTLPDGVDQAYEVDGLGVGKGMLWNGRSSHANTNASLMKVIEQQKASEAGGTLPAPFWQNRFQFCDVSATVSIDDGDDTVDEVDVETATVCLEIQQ
Nature of the assay: Leishmania donovani Ubiquitin Activating Enzyme (LdE1). The note with it: 30 µM. The format is functional.

In assay [3] the target is AMP-activated protein kinase, AMPK (Homo sapiens) (UniProt P54646+O43741+P54619+Q9UGJ0+Q9Y478+Q13131+Q9UGI9). Nature of the assay: AMP-dependent Kinase enzyme assay. An in vitro enzyme assay that detects ADP turnover that is directly proportional to AMPK activity. This uses naive AMPK that is activated during the assay with MK-8722. The format is functional. The settings on record: 30 µM.

Assay [4] deals with Sialic acid-binding Ig-like lectin 9 (Homo sapiens) (UniProt Q9Y336). Nature of the assay: Hs-Siglec9 ALPHAscreen SOP 20170721. The settings on record: 10 µM. On the technique in general: Bead proximity is the source of the signal in Alpha formats.
A further assay relates to Trypanosoma cruzi. Nature of the assay: Trypanosoma cruzi phosphomannomutase and mannose-1-phosphate guanylyltransferase assay. In kind it is functional. The settings on record: 10 µM.
Assay [5] concerns the target T2, Arginase-2, mitochondrial (Homo sapiens) (UniProt P78540).
T2 sequence (whole entry): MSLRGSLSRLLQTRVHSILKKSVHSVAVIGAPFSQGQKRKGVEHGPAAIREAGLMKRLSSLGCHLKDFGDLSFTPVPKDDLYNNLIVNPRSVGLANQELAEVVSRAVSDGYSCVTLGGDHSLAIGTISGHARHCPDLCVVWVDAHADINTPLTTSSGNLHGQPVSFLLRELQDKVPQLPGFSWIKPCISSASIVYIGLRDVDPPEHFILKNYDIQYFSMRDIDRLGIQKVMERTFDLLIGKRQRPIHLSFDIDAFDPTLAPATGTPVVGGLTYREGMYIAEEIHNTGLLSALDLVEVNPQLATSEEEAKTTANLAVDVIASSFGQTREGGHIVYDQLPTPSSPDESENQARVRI
Nature of the assay: in vitro enzyme assay to detect the production of urea directly proportional to the activity of Arginase II. Also: in the data most compounds retested in dose-response had high values. The settings on record: 33.3 µM. In kind it is functional.

Assay [6] concerns the target T3, Proteasome subunit beta (Trypanosoma cruzi) (UniProt O96673).
T3 sequence (whole entry): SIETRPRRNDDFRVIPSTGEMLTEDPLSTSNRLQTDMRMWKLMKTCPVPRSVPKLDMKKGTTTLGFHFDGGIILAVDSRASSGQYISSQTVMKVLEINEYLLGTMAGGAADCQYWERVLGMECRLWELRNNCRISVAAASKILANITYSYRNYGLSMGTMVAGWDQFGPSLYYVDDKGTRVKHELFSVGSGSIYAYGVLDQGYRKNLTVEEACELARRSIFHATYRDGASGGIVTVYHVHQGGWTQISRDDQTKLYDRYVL
Nature of the assay: Trypanosoma cruzi proteasome chymotrypsin-like activity (TcProtChymo) assay. Also: in the data most compounds retested in dose-response had high values. In kind it is functional. The settings on record: 9.37 µM.

The species entered for a further assay is Homo sapiens. Nature of the assay: To identify inhibition of the IFN signalling (Jak-Stat) pathway via expression of an eGFP reporter gene under the control of an IFN-stimulated response element (ISRE) containing MxA promoter. In kind it is functional. The settings on record: 30 µM. In general terms: A reporter such as luciferase makes a cellular process visible.

The target in assay [7] is T4, Tyrosyl-tRNA synthetase, putative (Trypanosoma cruzi (strain CL Brener)) (UniProt Q4DSP6).
T4 sequence (whole entry): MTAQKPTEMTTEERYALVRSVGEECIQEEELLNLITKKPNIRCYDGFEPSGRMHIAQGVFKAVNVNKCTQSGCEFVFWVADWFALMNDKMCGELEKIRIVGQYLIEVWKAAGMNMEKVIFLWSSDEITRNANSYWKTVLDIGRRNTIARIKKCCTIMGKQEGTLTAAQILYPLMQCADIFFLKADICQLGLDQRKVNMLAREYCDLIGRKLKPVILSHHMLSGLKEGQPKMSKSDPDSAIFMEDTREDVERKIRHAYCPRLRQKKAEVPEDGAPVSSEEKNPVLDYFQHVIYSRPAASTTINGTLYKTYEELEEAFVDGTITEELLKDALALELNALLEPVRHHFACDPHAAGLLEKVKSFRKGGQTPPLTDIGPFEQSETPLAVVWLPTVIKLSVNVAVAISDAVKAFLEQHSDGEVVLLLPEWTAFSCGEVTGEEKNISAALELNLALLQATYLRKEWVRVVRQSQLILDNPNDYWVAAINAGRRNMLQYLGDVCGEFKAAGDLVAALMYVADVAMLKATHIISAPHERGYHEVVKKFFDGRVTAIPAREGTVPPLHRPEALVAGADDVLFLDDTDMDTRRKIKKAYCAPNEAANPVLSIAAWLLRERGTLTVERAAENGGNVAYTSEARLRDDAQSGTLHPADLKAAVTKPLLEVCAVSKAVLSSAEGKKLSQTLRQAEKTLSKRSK
Nature of the assay: Trypanosoma cruzi tyrosyl tRNA synthetase (TcYRS) _High Tyrosine SOP. Also: in the data most compounds retested in dose-response had high values. The format is functional. The settings on record: 30 µM.

In assay [8] the target is T4, Tyrosyl-tRNA synthetase, putative (Trypanosoma cruzi (strain CL Brener)). Nature of the assay: Trypanosoma cruzi tyrosyl tRNA synthetase (TcYRS) SOP. In kind it is functional. The note with it: 30 µM.
The target in assay [9] is Chromo domain-containing protein 1 (Saccharomyces cerevisiae (strain ATCC 204508 / S288c) (Baker's yeast)) (UniProt P32657). Nature of the assay: ScCHD-1 Enzyme Inhibition Assay. Also: in the data most compounds retested in dose-response had high values. The format is functional. The settings on record: 30 µM.
Chain of Chromo domain-containing protein 1 (Saccharomyces cerevisiae (strain ATCC 204508 / S288c) (Baker's yeast)) (P32657 whole entry, the tested form may be a part): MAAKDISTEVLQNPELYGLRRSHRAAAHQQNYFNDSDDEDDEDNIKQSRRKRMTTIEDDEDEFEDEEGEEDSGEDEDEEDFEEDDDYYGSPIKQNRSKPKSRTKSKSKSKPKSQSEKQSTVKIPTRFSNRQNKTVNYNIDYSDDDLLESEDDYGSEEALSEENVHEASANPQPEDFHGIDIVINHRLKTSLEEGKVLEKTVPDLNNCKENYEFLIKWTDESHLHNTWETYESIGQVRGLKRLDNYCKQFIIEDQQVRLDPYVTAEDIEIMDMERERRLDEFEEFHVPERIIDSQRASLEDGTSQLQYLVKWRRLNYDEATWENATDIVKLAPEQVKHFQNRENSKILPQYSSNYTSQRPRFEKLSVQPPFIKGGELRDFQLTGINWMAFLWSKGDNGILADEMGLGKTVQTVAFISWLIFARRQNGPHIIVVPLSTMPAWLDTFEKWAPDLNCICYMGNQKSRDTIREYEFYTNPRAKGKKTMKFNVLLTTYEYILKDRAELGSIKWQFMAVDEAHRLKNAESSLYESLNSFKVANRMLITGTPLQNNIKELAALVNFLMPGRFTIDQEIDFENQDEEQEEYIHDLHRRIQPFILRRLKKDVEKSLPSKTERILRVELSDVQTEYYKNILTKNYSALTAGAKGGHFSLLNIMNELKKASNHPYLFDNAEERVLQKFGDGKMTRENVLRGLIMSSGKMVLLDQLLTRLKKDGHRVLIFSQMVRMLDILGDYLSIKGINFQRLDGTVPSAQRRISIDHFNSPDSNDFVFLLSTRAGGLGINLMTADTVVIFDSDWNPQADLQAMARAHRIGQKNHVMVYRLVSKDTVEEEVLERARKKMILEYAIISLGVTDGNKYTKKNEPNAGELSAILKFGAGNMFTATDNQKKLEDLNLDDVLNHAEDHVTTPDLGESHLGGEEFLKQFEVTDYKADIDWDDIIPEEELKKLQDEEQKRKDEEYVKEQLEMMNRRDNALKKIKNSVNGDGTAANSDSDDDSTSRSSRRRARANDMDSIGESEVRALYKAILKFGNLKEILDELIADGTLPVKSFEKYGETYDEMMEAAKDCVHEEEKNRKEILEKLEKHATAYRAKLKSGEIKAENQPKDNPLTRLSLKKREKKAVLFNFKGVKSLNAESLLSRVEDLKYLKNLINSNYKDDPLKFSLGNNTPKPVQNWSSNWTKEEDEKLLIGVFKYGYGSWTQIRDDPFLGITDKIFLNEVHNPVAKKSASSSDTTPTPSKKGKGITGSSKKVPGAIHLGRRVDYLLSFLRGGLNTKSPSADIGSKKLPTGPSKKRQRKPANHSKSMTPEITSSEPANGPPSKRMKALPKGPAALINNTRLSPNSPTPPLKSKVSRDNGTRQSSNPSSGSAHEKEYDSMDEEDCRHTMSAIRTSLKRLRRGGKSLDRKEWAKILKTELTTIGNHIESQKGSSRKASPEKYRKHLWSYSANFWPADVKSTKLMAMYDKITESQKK

Chain of Sialic acid-binding Ig-like lectin 9 (Homo sapiens) (Q9Y336 whole entry): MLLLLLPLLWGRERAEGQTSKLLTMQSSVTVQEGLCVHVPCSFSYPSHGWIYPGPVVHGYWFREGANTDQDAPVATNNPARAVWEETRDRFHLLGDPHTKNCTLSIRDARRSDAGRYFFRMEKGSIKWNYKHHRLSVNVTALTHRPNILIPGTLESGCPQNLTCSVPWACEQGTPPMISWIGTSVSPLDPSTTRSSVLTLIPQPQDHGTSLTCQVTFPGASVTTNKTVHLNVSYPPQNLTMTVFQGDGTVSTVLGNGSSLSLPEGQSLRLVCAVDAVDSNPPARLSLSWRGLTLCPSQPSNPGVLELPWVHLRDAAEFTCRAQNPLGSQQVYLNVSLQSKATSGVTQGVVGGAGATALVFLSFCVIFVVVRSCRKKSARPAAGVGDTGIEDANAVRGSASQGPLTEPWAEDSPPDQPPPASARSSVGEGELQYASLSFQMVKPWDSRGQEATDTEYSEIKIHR
Chain of Protein translocase subunit SecA (Escherichia coli (strain K12)) (P10408 whole entry): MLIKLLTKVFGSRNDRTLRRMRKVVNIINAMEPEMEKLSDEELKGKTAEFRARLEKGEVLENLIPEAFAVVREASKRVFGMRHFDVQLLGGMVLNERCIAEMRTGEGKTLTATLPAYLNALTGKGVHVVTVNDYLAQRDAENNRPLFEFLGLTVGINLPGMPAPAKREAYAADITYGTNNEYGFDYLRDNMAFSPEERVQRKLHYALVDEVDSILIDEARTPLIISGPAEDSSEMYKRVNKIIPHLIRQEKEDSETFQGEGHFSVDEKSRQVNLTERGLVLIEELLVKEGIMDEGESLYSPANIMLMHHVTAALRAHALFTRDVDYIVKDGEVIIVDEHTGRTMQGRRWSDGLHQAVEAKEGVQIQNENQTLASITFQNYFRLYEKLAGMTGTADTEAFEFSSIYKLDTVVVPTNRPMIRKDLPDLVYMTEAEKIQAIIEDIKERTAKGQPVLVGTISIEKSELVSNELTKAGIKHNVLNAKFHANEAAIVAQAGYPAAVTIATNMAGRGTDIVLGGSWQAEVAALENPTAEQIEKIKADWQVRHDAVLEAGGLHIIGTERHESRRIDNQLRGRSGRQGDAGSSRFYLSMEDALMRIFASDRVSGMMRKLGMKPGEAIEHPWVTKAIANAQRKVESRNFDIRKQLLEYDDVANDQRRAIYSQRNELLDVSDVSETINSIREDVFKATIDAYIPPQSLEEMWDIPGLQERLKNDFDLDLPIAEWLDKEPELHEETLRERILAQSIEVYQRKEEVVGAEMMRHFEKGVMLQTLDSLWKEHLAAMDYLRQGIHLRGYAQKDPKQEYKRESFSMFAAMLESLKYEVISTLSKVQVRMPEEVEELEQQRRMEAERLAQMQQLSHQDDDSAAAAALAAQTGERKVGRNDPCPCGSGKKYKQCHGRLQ

With `CCCNC(=O)NC(=O)CN(CC(C)O)c1ccccc1` (stereo unspecified), the Percent Effect was -3.79% in assay [1]; 10.4% in assay [2]; 2.88% in [3]; -6.45% in assay [4]; 6.95% in the assay on Trypanosoma cruzi; -0.632% in assay [5]. For the same compound, the Percent Effect in [6] is 6.22%; in the assay listed under Homo sapiens it was -9.46%; in [7] it was 5.71%; in [8] it was 9.41%; in [9], 2.09%.

Regarding `CCOc1ncccc1C(=O)NCCN(CC)C1CC1`, the Percent Effect is -6.27% in [1]; 3.8% in assay [2]; 1.07% in assay [3]; -1.89% in assay [4]; -0.103% in the assay with Trypanosoma cruzi; 5.38% in [5]. Further, the Percent Effect is 8.75% in assay [6]; 5.7% in the assay listed under Homo sapiens; 1.04% in assay [7]; 0% in [8]; -23.1% in [9].

As to `CC(C)c1nc2n(n1)CC(NCc1nc(-c3cccnc3)no1)CC2` (stereo unspecified), the Percent Effect in assay [1] is -3.79%; in assay [2] it was 2.6%; in assay [3] it was -1.93%; in assay [4], -12.6%; in the assay on Trypanosoma cruzi it was 5.78%; in assay [5] it was -2.74%. Besides, the Percent Effect in [6] is 11.1%; in the assay listed under Homo sapiens, -3.81%; in [7], 3.81%; in assay [8], 11.8%; in assay [9], -23.3%.

For `Cn1nc(CNC(=O)C2CCCC2)cc1C1CC1`, the Percent Effect in assay [1] is -6.17%; in assay [2] it was 10.4%; in assay [3], -2.49%; in assay [4], -7.84%; with Trypanosoma cruzi it was 5.23%; in assay [5], -0.645%. Also, the Percent Effect in assay [6] was 2.79%; in the assay filed under Homo sapiens, 6.93%; in assay [7], 0%; in assay [8], 16.7%; in assay [9], -8.08%.

With `Cc1ccc(C(=O)N2CCC3(CCC(=O)N(CC(N)=O)C3)CC2)c(O)c1`, the Percent Effect in [1] was 1.03%; in [2], 4.17%; in assay [3], -0.266%; in assay [4], -3.34%; in the assay on Trypanosoma cruzi it was -2.82%; in assay [5], -2.65%. Moreover, the Percent Effect in assay [6] is 14.2%; in the assay listed under Homo sapiens it was -6.14%; in assay [7] it was 3.16%; in assay [8], 5.13%; in assay [9], -3%.

Consider `CC(C)(C)OC(=O)N1CCCc2ccc(NCc3ncc[nH]3)cc21`, for which the Percent Effect in assay [1] was -8.07%; in [2], 2.6%; in [3] it was 1.02%; in assay [4] it was 4.72%; in the assay with Trypanosoma cruzi it was -4.03%; in assay [5] it was -11%. The Percent Effect was 4.66% in [6]; 7.74% in the assay listed under Homo sapiens; 1.07% in assay [7]; -3.7% in assay [8]; -0.00165% in assay [9].
